Assay results reported in the supplement of paper PMC12645437, “Orthogonal IMiD-Degron Pairs Induce Selective Protein Degradation in Cells” (ACS Chemical Biology, 2025).
The full ranking holds about 8,300 sequences; the median of “log2 fold change of degron read counts, EGFP-low vs EGFP+ sorted cells (limma voom), compound-induced degradation” is about -1.1, and the highest 2% start at about 3.2. The list comes from a sample in which the highest values are over-represented; it also holds similar and randomly drawn sequences.

T1: CRBN, Q96SW2
T1 chain: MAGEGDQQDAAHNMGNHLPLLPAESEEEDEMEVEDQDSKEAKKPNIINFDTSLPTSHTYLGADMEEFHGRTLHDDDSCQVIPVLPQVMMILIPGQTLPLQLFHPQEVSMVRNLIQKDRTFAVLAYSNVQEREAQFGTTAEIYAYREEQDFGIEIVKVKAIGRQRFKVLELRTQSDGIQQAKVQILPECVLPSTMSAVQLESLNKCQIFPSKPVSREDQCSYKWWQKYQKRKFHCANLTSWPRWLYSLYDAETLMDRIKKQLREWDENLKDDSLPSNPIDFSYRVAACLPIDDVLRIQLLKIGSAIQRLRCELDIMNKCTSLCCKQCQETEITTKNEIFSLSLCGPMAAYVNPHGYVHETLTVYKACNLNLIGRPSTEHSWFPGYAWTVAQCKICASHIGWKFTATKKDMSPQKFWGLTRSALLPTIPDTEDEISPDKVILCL


Target: T1, CRBN, Q96SW2
Assay: log2 fold change of degron read counts, EGFP-low vs EGFP+ sorted cells (limma voom), compound-induced degradation; higher = more compound-induced degradation of the degron-EGFP fusion; degrons are variants of IKZF1/3 zinc finger 2; compound dose not given here
Details: Jurkat, 18 h
Method: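 Pooled library of 8380 IKZF3 ZF2 degron mutants (positions 146-167 varied within the IKZF3 130-189 degron; only the varied core is printed, flanks not printed) fused to EGFP with IRES-mCherry, lentivirally expressed in Jurkat cells. mCherry+ cells were treated with one IMiD compound for 18 h (dose not stated) and FACS-sorted into EGFP-low and EGFP+ populations. Degron sequences were counted by NGS, and log2FC (EGFP-low vs EGFP+) was estimated by limma voom over 3 biological replicates.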

[1] = compound: compound 19 (5-tert-butyl-thalidomide)
[2] = compound: compound 22 (5-morpholino-thalidomide)
[3] = compound: compound 33 (diphenyl IMiD analogue)
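Further: pooled lentiviral library of zinc finger degron-EGFP fusions in mCherry-positive Jurkat cells, FACS-sorted after compound exposure, with degron abundance counted by next-generation sequencing.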

| Sequence | log2 fold change of degron read counts [1] | log2 fold change of degron read counts [2] | log2 fold change of degron read counts [3] | log2 fold change of degron read counts (compound: thalidomide) |
| --- | --- | --- | --- | --- |
| FCCPQCGANFTQKGNLLRHIKL [46F_47C_49P_50Q_52G_53A_54N_55F_67L_, Q9UKT9] | -0.811 | -1.28 | 0.128 | -0.853 |
| FMCNQCGHWFTQKGNLLRHIKL [46F_47M_49N_50Q_52G_53H_54W_55F_67L_, Q9UKT9] | -2.24 | -2.49 | -2.26 | -2.73 |
| FDCNQCGANFTQKGNLLRHIKL [46F_47D_49N_50Q_52G_53A_54N_55F_67L_, Q9UKT9] | -2.41 | -2.24 | -2.07 | -2.31 |
| FNCEICGARFTQKGNLLRHIKL [46F_47N_49E_50I_52G_53A_54R_55F_67L_, Q9UKT9] | 2.49 | 0.909 | -0.686 | 0.645 |
| FSCEICGALFTQKGNLLRHIKL [46F_47S_49E_50I_52G_53A_54L_55F_67L_, Q9UKT9] | 0.851 | 0.0276 | 2.41 | -0.115 |
| FCCEICGARFTQKGNLLRHIKL [46F_47C_49E_50I_52G_53A_54R_55F_67L_, Q9UKT9] | 3.25 | 3.01 | 1.66 | 3.08 |
| FSCEICGARFTQKGNLLRHIKL [46F_47S_49E_50I_52G_53A_54R_55F_67L_, Q9UKT9] | 3.25 | 2.89 | 0.489 | 2.12 |
| FGCEICGARFTQKGNLLRHIKL [46F_47G_49E_50I_52G_53A_54R_55F_67L_, Q9UKT9] | 3.15 | 2.26 | -0.576 | 1.48 |
| FKCEICGARFTQKGNLLRHIKL [46F_47K_49E_50I_52G_53A_54R_55F_67L_, Q9UKT9] | -1.5 | -3.6 | -3.25 | -1.17 |
